About 83,000 compounds went through this panel and 20% of them were active in at least one assay; those are over-represented in the sample as a whole.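 For each line, cells grew in 96-well plates with the test compound present at a single concentration for 48 hours.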 Activity calls are given as the source filed them.

This assay has as its system TK-10 renal. The experiment in a line: NCI-60 one-dose screen, 48 h (100 = growth as untreated, 0 = no growth, -100 = all killed). To be noted: 10 µM unless noted. On the procedure: Growth inhibition of the TK-10 human tumor cell line is measured as a screen for anti-cancer activity. Cells are grown in 96 well plates and exposed to the test compound for 48 hours. Compounds are tested at a single concentration, which is 10^-5 M for most compounds. The reported endpoint is percent growth (GI% or GIPRCNT), where numbers from 0 - 100% represent growth inhibition, and numbers from -100% - 0 represent cell death. For example, a value of 40 represents 60% growth inhibition. A value of 0 means no net growth occurred over the course of the experiment. A value of -40 indicates 40% of cells at the beginning of the experiment died by the end of the experiment. A value of -100 means all cells are dead at the end of the experiment.
NCI-60 Human Tumor Cell Lines Screen was performed using the standard one-dose NCI protocol, which is described in more detail at https://dtp.cancer.gov/discovery_development/nci-60/default.htm.
Compounds with GIPRCNT values below 10 were considered active. Activity score was based on GIPRCNT using the following formula: […]
Score is 0 for GIPRCNT values of 100 or above, 50 for GIPRCNT values of 0, and 100 for GIPRCNT values of -100.
Consider `O=C(c1nc2ccccc2[nH]1)C1C(c2ccc(F)cc2)C2CC3CCCCC3N2[C@@]12C(=O)Nc1ccc(Cl)cc12` (stereo not given in full), for which the growth is 72.9% (inactive). As for `O=[N+]([O-])c1cc2c(ccc3occc32)o1`, the growth is 35.7% (inactive). To `CC(=O)c1ccc2oc(=O)n(Cc3ccc(C#N)cc3)c(=O)c2c1` belongs 103% (inactive). The figure for `O=C(c1nc2ccccc2[nH]1)C1[C@@H](c2cccc(O)c2)C2CC3CCCCC3N2[C@@]12C(=O)Nc1cc(Cl)ccc12` (stereo not given in full) is 72.4% (inactive). As for `O=C1c2cc(Cl)ccc2Oc2cc([N+](=O)[O-])ccc2N1c1ccc(F)cc1F`, the growth is 112% (inactive). To `CCOc1cccc(/C=N\Nc2nc(=O)cc(C(=O)OC)s2)c1O` belongs 107% (inactive); to `CN1CCN(Cc2ccc(C(=O)Nc3cncc(C#Cc4cnc5cccnn45)c3)cc2C(F)(F)F)CC1`, 82.8% (inactive); to `O=c1oc2ccc(-c3ccc(F)cc3F)cc2c(=O)n1-c1cccc(C(F)(F)F)c1`, 11.6% (inactive).

On to `Cc1nn(-c2nc3ccccc3[nH]2)c2c1C(c1ccc(OCC(N)=O)cc1)CC(=O)N2` (stereo not given), for which the growth is 114% (inactive). For the compound `O=c1c(-c2nc3ccccc3[nH]2)cc2ccccc2n1Cc1cn(Cc2ccc(F)cc2)nn1`, the growth was 21.7% (inactive).

Take `COc1cc2nc(NC3CCCC3)nc(NC3CCN(C(C)C)CC3)c2cc1OC`: the growth was 71.7% (inactive). To `COc1ccc(-n2c(C(O)c3ccccc3)nn(CN3CCOCC3)c2=S)cc1` (stereo not given) belongs 119% (inactive); to `CNCCNc1nc2ccccc2c2c(=O)c3cc(OC)ccc3sc12`, -15.1% (active); to `O=C(/C=C/c1ccc(Cl)cc1)c1ccc(Nc2nc(NCCO)nc(Nc3ccc(Cl)cc3)n2)cc1`, 94.2% (inactive).

`O=C(N/N=C/c1ccccc1O)C(=O)Nc1ccc(F)cc1`: the growth is 53.8% (inactive).

As to `Cc1sc2ncnc(Sc3nc4ccccc4[nH]3)c2c1C`, the growth is -87.2% (active). Regarding `N#C/C(=C1\SC(=O)CN1c1ccccc1)c1nc2ccccc2s1`, the growth was 135% (inactive). The figure for `CCC1=C[C@@H]2CN(C1)Cc1c([nH]c3ccccc13)[C@@](C(=O)OC)(c1cc3c(cc1OC)N(C)[C@H]1[C@@](O)(C(=O)OC)[C@H](OC(C)=O)[C@]4(CC)[C@@H]5C[C@@H]5CN5CC[C@]31[C@@H]54)C2` is 24.2% (inactive); for `O=c1oc2ccc(Br)cc2c(=O)n1-c1ccc(F)cc1F` it is 11.6% (inactive).

As for `C=C(C)CCC(C)N1CCC(N2CCC(C(=O)NCCc3ccccc3)CC2)CC1` (stereo not given), the growth is 114% (inactive). In the case of `COc1cc(C(C)n2cc(-c3ccccc3)nn2)ccc1OC1CCCC1` (stereo not given), the growth was 71.8% (inactive). The figure for `O=C(Nc1ccc(F)cc1F)c1cc(I)ccc1O` is 23.1% (inactive); for `COc1ccc(/C=C2\SC(=Nc3ccccc3)NC2=O)cc1` it is -92.3% (active); for `COc1cccc(/C=C/C(=O)c2c(C)nc3ccccc3c2/C=C/c2ccccc2)c1OC` it is 61.6% (inactive). Turning to `Clc1ccc(Nc2scc3[n+]2CCC3)cc1`, the growth is 111% (inactive). To `COc1ccc(CSc2nnc(SCC(=O)Nc3ccc(Cl)cc3)s2)cc1` belongs 96.3% (inactive); to `O=C(CCc1nnc2sc(COc3ccccc3)nn12)c1nc2ncccc2[nH]1`, 124% (inactive); to `O=C(CCN1C(=O)c2ccccc2C1=O)Nc1ccc(Cl)cc1`, 93.1% (inactive). Turning to `O=C(CSc1ccc2nnc(-c3cccc(F)c3)n2n1)Nc1ccc2c(c1)OCO2`, the growth was 112% (inactive). The figure for `CCOC(=O)C1=C(C)N=c2s/c(=C\c3cc(Cl)ccc3O)c(=O)n2C1c1ccc(OC)cc1` (stereo not given) is 94.1% (inactive); for `O=C(Nc1ccc(N2CCNCC2)cc1)c1[nH]ncc1Nc1ncnc2sc3c(c12)CCC3` it is -95.3% (active); for `O=C1N=c2ccccc2=C1c1sc(=Nc2ccccc2)n(Nc2ccccc2)c1O` it is 138% (inactive). Take `CN(C)CCCNCc1ccc(-c2ccc(F)c(Cl)c2)o1`: the growth is 42.8% (inactive).

On to `CC1=NCC2NC(=O)NC(C)=C12` (stereo not given), for which the growth was 95.9% (inactive). As for `O=C1Nc2ccccc2/C1=C/c1cccs1`, the growth is 134% (inactive). To `O=c1oc2ccc(-c3ccc(F)cc3F)cc2c(=O)n1-c1ccc(Cl)c(C(F)(F)F)c1` belongs 15.8% (inactive); to `CCCCN1CCN(c2ccc3nc(-c4ccc5nc(-c6ccc(OC)c(OC)c6)[nH]c5c4)[nH]c3c2)CC1`, 14.9% (inactive); to `O=C(NC1CCN(Cc2ccccc2)CC1)c1cc(C(=O)NC2CCN(Cc3ccccc3)CC2)cc(C(=O)NC2CCN(Cc3ccccc3)CC2)c1`, 80.8% (inactive). On to `Cc1ccc2cc3c(N)c4c(C)ccc(C)c4nc3nc2c1`, for which the growth was 66.6% (inactive). With `CCCN1CCN(c2ccc3nc(-c4ccc5nc(-c6cc(OC)ccc6OC)[nH]c5c4)[nH]c3c2)CC1`, the growth was 118% (inactive).

For the origin of these results see PubChem BioAssay (NCI).
